Test results: PubChem BioAssay (NCI)
Compounds without any hit were thinned out: in the full panel of roughly 79,000, 15% have a hit. Activity calls are given as the source filed them. Cut-off read from the data, not from the text of the source: active = growth inhibition above about 70%; inactive = the rest.

What was measured:
[1] = NCI Yeast Anticancer Drug Screen. Data for the rad52 strain (AID 147);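 note: 0% = growth of vehicle-treated control cultures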; settings: S. cerevisiae rad52 mutant growth inhibition, active compounds read high
How it was run: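 Screen used a yeast mutant impaired in DNA repair. After compound exposure, growth was measured. Values reflect inhibition compared with vehicle-treated cells.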

[2] = NCI Yeast Anticancer Drug Screen. Data for the wt1 strain (AID 149);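 note: 0% = growth of vehicle-treated wt1 cultures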; settings: S. cerevisiae wt1 strain (SPY 50644) growth inhibition, active compounds read high
How it was run: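 Growth inhibition read against vehicle controls after compound exposure of the wt1 yeast strain.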

[3] = NCI Yeast Anticancer Drug Screen. Data for the rad50EPP+ strain (AID 151);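 note: 0% = growth of vehicle-treated control cultures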; settings: S. cerevisiae rad50 mutant strain, active compounds read high
How it was run: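 Exposing the rad50EPP+ strain to each compound, growth was compared with vehicle-only cultures to give inhibition.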

[4] = NCI Yeast Anticancer Drug Screen. Data for the mgt1 strain (AID 153); settings: S. cerevisiae mgt1 mutant growth inhibition, active compounds read high
How it was run: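 Genetically defined yeast (mgt1) treated with compound; inhibition of growth expressed against vehicle-treated controls.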

[5] = NCI Yeast Anticancer Drug Screen. Data for the rad50 strain (AID 155);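 note: 0% = growth of vehicle-only cultures of the same strain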; settings: S. cerevisiae rad50 strain growth inhibition, active compounds read high
How it was run: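 Readout: growth inhibition relative to vehicle-treated cultures. Compound exposure was carried out in a genetically defined yeast strain deficient in DNA damage repair.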

[6] = NCI Yeast Anticancer Drug Screen. Data for the mec2-1 strain (AID 157); settings: S. cerevisiae mec2-1 strain, active compounds read high
How it was run: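 Readout is yeast growth inhibition, normalised to vehicle-treated controls, in the mec2-1 strain exposed to compound.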

[7] = NCI Yeast Anticancer Drug Screen. Data for the rad14 strain (AID 159);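 note: 0% = growth of vehicle-treated control cultures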; settings: S. cerevisiae rad14 strain growth inhibition, active compounds read high
How it was run: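 Growth inhibition vs vehicle controls; genetically altered yeast strain (DNA damage repair defect) treated with test compounds.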

[8] = NCI Yeast Anticancer Drug Screen. Data for the sgs1 mgt1 strain (AID 161);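 note: 0% = growth of cultures given vehicle only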; settings: S. cerevisiae sgs1 mgt1 strain, active compounds read high
How it was run: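 Yeast cells carrying a defined DNA-repair defect were exposed to test compounds. Growth inhibition was measured relative to vehicle-treated controls.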

[9] = NCI Yeast Anticancer Drug Screen. Data for the CLN2oe strain (AID 163);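 note: 0% = growth of vehicle-only control cultures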; settings: S. cerevisiae CLN2oe strain, active compounds read high
How it was run: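 Values reflect how much compound exposure reduced yeast growth, referenced to vehicle-exposed cells. Assay organism is a strain with a defined genetic change affecting cell-cycle control.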

[10] = NCI Yeast Anticancer Drug Screen. Data for the cln2 rad14 strain (AID 165);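 note: 0% = growth equal to vehicle treated cultures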; settings: S. cerevisiae cln2 rad14 strain, active compounds read high
How it was run: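 Relative to vehicle controls, growth inhibition of compound-treated cln2 rad14 yeast was recorded.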

[11] = NCI Yeast Anticancer Drug Screen. Data for the bub3 strain (AID 167); settings: S. cerevisiae bub3 mutant strain, active compounds read high
How it was run: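 Readout: yeast growth inhibition, expressed relative to vehicle-only wells. The test organism is a mutant strain from a panel with lesions in DNA repair or checkpoint genes.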

[12] = NCI Yeast Anticancer Drug Screen. Data for the wt2 strain (AID 169);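 note: 0% = growth of vehicle-treated yeast cultures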; settings: S. cerevisiae wt2 strain growth inhibition, active compounds read high
How it was run: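 Values express reduction in yeast growth under compound treatment, referenced to vehicle-treated cells.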

[13] = NCI Yeast Anticancer Drug Screen. Data for the mlh1 strain (AID 171);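 note: 0% = growth of vehicle-treated control cultures of the same strain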; settings: S. cerevisiae mlh1 strain growth inhibition, active compounds read high
How it was run: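 Steps: expose the defined-mutant yeast strain to compound; expose a parallel culture to vehicle; measure growth; express compound effect as inhibition relative to the vehicle culture.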

[14] = NCI Yeast Anticancer Drug Screen. Data for the mlh1 rad18 strain (AID 175); settings: S. cerevisiae mlh1 rad18 strain growth inhibition, active compounds read high
How it was run: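 Test agents were incubated with a yeast strain of defined genotype (DNA damage repair defect). Inhibition of growth was derived by comparison with vehicle-exposed cultures.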

[15] = NCI Yeast Anticancer Drug Screen. Data for the rad18 strain (AID 177); settings: S. cerevisiae rad18 mutant growth inhibition, active compounds read high
How it was run: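 A genetically defined yeast mutant impaired in DNA damage repair was treated with test compounds, then its growth was measured against cultures receiving vehicle alone.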

[16] = at 5.0 µM (retest, dose inferred, filed as 0.5)
[17] = at 50.0 µM (retest, dose inferred, filed as 5.0)

Measured: growth inhibition

O=[N+]([O-])O.[NH-]C1CCCCC1[NH-].[NH-]C1CCCCC1[NH-].[NH-]C1CCCCC1[NH-].[OH-].[OH-].[OH-].[Pt+4].[Pt+4].[Pt+4] (stereo not drawn)
active: [14]; [17] 71% | [15]; at 100.0 µM 82%
inactive: [1]; at 1.2 µM -29% | [1]; at 3.7 µM -36% | [1]; at 11.0 µM -51% | [1]; at 33.0 µM -26% | [1]; at 100.0 µM -25% | [2]; at 1.2 µM -15% | [2]; at 3.7 µM -12% | [2]; at 11.0 µM -14% | [2]; at 33.0 µM -14% | [2]; at 100.0 µM -3% | [3]; at 1.2 µM -28% | [3]; at 3.7 µM -26% | [3]; at 11.0 µM -19% | [3]; at 33.0 µM -28% | [3]; at 100.0 µM -31% | [4]; at 1.2 µM -14% | [4]; at 3.7 µM -15% | [4]; at 11.0 µM -19% | [4]; at 33.0 µM -12% | [4]; at 100.0 µM -7% | [5]; at 1.2 µM -6% | [5]; at 3.7 µM -14% | [5]; [16] 17% | [5]; at 11.0 µM -14% | [5]; at 33.0 µM -2% | [5]; [17] 20% | [5]; at 50.0 µM 50.8% | [5]; at 100.0 µM -11% | [6]; at 1.2 µM 12% | [6]; at 3.7 µM -6% | [6]; [16] 16% | [6]; at 11.0 µM 0% | [6]; at 33.0 µM 4% | [6]; [17] 14% | [6]; at 50.0 µM -15.5% | [6]; at 100.0 µM 63% | [7]; at 1.2 µM -5% | [7]; at 3.7 µM -16% | [7]; at 11.0 µM -33% | [7]; at 33.0 µM -5% | [7]; at 100.0 µM -10% | [8]; [16] 27% | [8]; [17] 45% | [8]; at 50.0 µM -22.4% | [9]; at 1.2 µM -8% | [9]; at 3.7 µM -17% | [9]; at 11.0 µM -17% | [9]; at 33.0 µM -23% | [9]; at 100.0 µM -13% | [10]; [16] 12% | [10]; [17] 21% | [10]; at 50.0 µM -7.35% | [11]; at 1.2 µM -4% | [11]; at 3.7 µM -9% | [11]; [16] 20% | [11]; at 11.0 µM -14% | [11]; at 33.0 µM -14% | [11]; [17] 25% | [11]; at 50.0 µM -32% | [11]; at 100.0 µM -9% | [12]; at 1.2 µM -46% | [12]; at 3.7 µM -58% | [12]; at 11.0 µM -55% | [12]; at 33.0 µM -51% | [12]; at 100.0 µM -36% | [13]; at 1.2 µM 2% | [13]; at 3.7 µM -10% | [13]; at 11.0 µM -6% | [13]; at 33.0 µM -13% | [13]; at 100.0 µM 12% | [14]; [16] 40% | [14]; at 50.0 µM 28.6% | [15]; at 1.2 µM -21% | [15]; at 3.7 µM 2% | [15]; at 11.0 µM 18% | [15]; at 33.0 µM 54%
